FMDV antiviral – antivirals against foot and mouth disease virus. FMDV antiviral cell-based qHTS. Potency, µM (doses to about 57.9 µM), usual class: inhibitors. hit rate 1.2% among 410,000. AID 1159524; calls by dose curve; tested in HEK293T cells; also: read-out not given here; nearly all actives have a fitted effect of over 45% in size
Shiga toxin inh – Shiga toxin inhibition; hit rate 9.2% among 290,000; Vero cells, Shiga toxin protein synthesis inhibition reporter; inhibition, % at 38.7 µM; in the data active = inhibition mostly above about 28%, no sharp cut-off; inactive = mostly below about 43%
Sm TGR inh – S. mansoni TGR enzyme inhibition; AID 485364; Potency, µM (titrated, usually from 114 µM), hits mostly inhibitors; hit rate 3% among 360,000; purified TGR, DTNB reduction, TNB absorbance 405 nm; active = well fitted inhibition curve with a large enough effect; inconclusive = small, poorly fitted or top-dose-only effect; inactive = no such curve, though single readings can be large or run the other way; also: nearly all actives have a fitted effect of over 60% in size
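Kinetic colorimetric format: TGR-catalysed, NADPH-driven DTNB reduction monitored via TNB absorbance. Enzyme dispensed at 20 nM; compound exposure 15 min at room temperature before reaction start.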
CHX counter – counter-screen hit for Shiga toxin inhibitors, cycloheximide | cell reporter, cycloheximide protein synthesis inhibition counterscreen | max response, % | hit rate 12% among 300,000 | AID 2314; in the data active = max response mostly above about 13%, no sharp cut-off; inactive = mostly below about 14%; also: read at 38.3 µM for the half of the compounds with a filed dose
Of the large screens only hits and unclear results are named; the others gave an inactive call. An excerpt weighted towards active compounds, which were near 12% of everything screened.

Cc1csc(NC(=O)c2cccc(C)c2C)n1	CHX counter 38
N/C(=N\OC(=O)Nc1ccccc1)c1ncc(C(F)(F)F)cc1Cl	Shiga toxin inh 53, CHX counter 20
COc1ccccc1OCC(=O)Nc1nc(-c2ccc(Br)cc2)ns1	none (no result: Shiga toxin inh, CHX counter)
O=C(Oc1ccc(-c2nnco2)cc1)c1ccco1	none (no result: Shiga toxin inh, CHX counter)
Cc1ccc2c(c1)c1c3n2CCCN(Cc2ccccc2)C3CCC1 (stereo not given)	none
COc1ccc(C(=O)NCCCN2CCCC2=O)cc1	none
COc1ccc(-n2ncc3c(NCCCOC(C)C)ncnc32)cc1	none (no result: Shiga toxin inh, CHX counter)
COc1ccc(CCNC(=O)Cn2c(-c3ccc(F)cc3)cc(C(C)=O)c2C)cc1OC	none (no result: Shiga toxin inh, CHX counter)
Oc1[nH]c(N=C2N=c3ccccc3=N2)c2ccccc12	Shiga toxin inh 60, CHX counter 35
O=S(=O)(/N=C(/Sc1ccccc1)c1ccccc1)c1ccccc1	FMDV antiviral inconclusive, Sm TGR inh 1.8µM
C=CCc1c(C)[nH]c2ccc(C)cc2c1=O	Shiga toxin inh 69.9, CHX counter 30.8
O=C(Nc1nc2ccccc2s1)c1ccc(OCC2CCCO2)cc1 (stereo not given)	Shiga toxin inh 82, CHX counter 18
CCOC(=O)c1ccccc1NC(=O)N1CCCN(S(=O)(=O)c2ccc3c(ccn3CC)c2)CC1	none (no result: Shiga toxin inh, CHX counter)
COc1ccccc1CNc1cc(-c2c(C)noc2C)ncn1	none (no result: Shiga toxin inh, Sm TGR inh, CHX counter)
Cc1oc2ncn(CC(C)C)c(=O)c2c1C(=O)NCCCN1CCCCC1C (stereo not given)	none (no result: Shiga toxin inh, CHX counter)
Cc1ccc(Nc2cc(C)nn2-c2nc(C)cc(=O)[nH]2)cc1	FMDV antiviral 3.55µM
O=C(Nc1ccccc1-c1nc2ccccc2s1)c1ccc(F)cc1	none (no result: Shiga toxin inh, CHX counter)
Oc1ccc(C2=NNC(=NCc3ccc4c(c3)OCO4)SC2)c(O)c1	CHX counter 32
c1csc(-c2nc(CN3CCSCC3)cs2)c1	Shiga toxin inh 76, CHX counter 45
COc1ccc2c(c1)cc1c(=O)n(CC(=O)NC(C)C)nc(C)n12	none (no result: Shiga toxin inh, CHX counter)
CCOC(=O)C1CCN(c2c(Nc3ccc4c(c3)OCCO4)c(=O)c2=O)CC1	Shiga toxin inh 88.4, CHX counter 59.9
CN(C)S(=O)(=O)N(CC(=O)NCCSCc1cccc(Cl)c1)c1ccccc1	none (no result: Shiga toxin inh, CHX counter)
COc1ccc(NC(=O)c2ccc3nc[nH]c3c2)cc1	Shiga toxin inh 62, CHX counter 38
CC(C)CC(=O)Nc1nnc(SCc2cc(=O)n3ccccc3n2)s1	none (no result: Shiga toxin inh, CHX counter)
COc1cc(SC)ccc1C(=O)NCCc1c[nH]c2ccccc12	CHX counter 27
COc1ccc(Cc2noc(CN3CCN(C4CCc5ccccc5C4)CC3)n2)cc1OC (stereo not given)	FMDV antiviral 20µM
COC(=O)c1ccc(NC(=O)c2nc(S(=O)(=O)Cc3cccc(C)c3)ncc2Cl)cc1	FMDV antiviral 28µM, Sm TGR inh 6.3µM
CCc1ccccc1NC(=S)N(CCCN1CCOCC1)Cc1ccccn1	none
O=C(CC(=O)c1ccccc1)Nc1ccccn1	Shiga toxin inh 76, CHX counter 43
COc1cc(-c2cc(=O)c3ccccc3o2)ccc1O	Shiga toxin inh 61.3, CHX counter 37.2
CCC1(CC)Nc2ccccc2C(=O)N1c1ccc(NC(C)=O)cc1	CHX counter 12
CC1CC1c1ccc(/C=C(\C#N)C(=O)Nc2ccc(Cl)cc2)o1 (stereo not given)	Shiga toxin inh 113, CHX counter 63
O=C1CC(Nc2ccc(N3CCOCC3)cc2)C(=O)N1c1ccccc1 (stereo not given)	Sm TGR inh 35µM (no result: FMDV antiviral)
Cc1ccc(-n2cnc3cc(C(=O)NC4CCCCCC4)ccc32)cc1Cl	none (no result: Shiga toxin inh, CHX counter)
COc1ccccc1N1CCN(C(=O)N2CCOCC2)CC1	none
Cc1cccc(NC(=O)CSc2nc3ccc(NC(=O)COc4ccccc4C)cc3s2)c1	none (no result: Shiga toxin inh, CHX counter)
O=C(Cc1ccc([N+](=O)[O-])cc1)NNC(=O)c1ccc2c(c1)OCO2	none
Cc1ccc(C)c2sc(NC(=O)c3ccc(N4CCCCC4)c([N+](=O)[O-])c3)nc12	none
COc1ccc(C2(CNC(=O)/C=C\c3ccco3)CCCC2)cc1OC	Sm TGR inh 3.16µM
COc1ccc(C2c3c(n(C)c4ccccc34)C(=O)N2CC(=O)Nc2c(C)cc(C)cc2C)cc1 (stereo not given)	none (no result: Shiga toxin inh, CHX counter)
O=C(NCc1ccc2c(c1)OCO2)Nc1cccc(Cl)c1	Shiga toxin inh 57, CHX counter 41
COc1ccc(OCCC(=O)NC2=NCCS2)cc1	CHX counter 27
COc1cccc(C(=O)Nc2cccc3ccccc23)c1OC	Shiga toxin inh 27, CHX counter 20
Cc1ccc(C(=O)Oc2cccc(NC(=O)c3ccccc3)c2)cc1C	CHX counter 16.4
Cn1cc(C(=O)NCc2ccccc2)c(=O)c2cc(S(=O)(=O)N3CCCCCC3)ccc21	none (no result: Shiga toxin inh, CHX counter)
COc1ccc(OC)c(C(=O)c2c(N)c(-c3nc(-c4ccc(C)c(C)c4)cs3)c3ccccn23)c1	none (no result: Shiga toxin inh, CHX counter)
COc1ccccc1OCC(=O)N/N=C1\CCCCc2ccccc21	CHX counter 16.7
O=C(Nc1cccc2ccccc12)c1ccco1	none (no result: Shiga toxin inh, Sm TGR inh, CHX counter)
COc1cc(CNCc2ccco2)cc(OC)c1O	Sm TGR inh 16µM (no result: Shiga toxin inh)
COc1ccccc1N1CCN(C(=O)c2ccc(NC(C)=O)cc2)CC1	none
CC1CCN(Cc2nc(Cl)c3c4c(sc3n2)CCC4)CC1	Sm TGR inh 16µM, CHX counter 25
O=C(c1ccccc1)c1ncc(C(F)(F)F)cc1Cl	none
CN(CCO)C(=O)c1cn(C2CCCN(Cc3cc4ccccc4s3)C2)nn1 (stereo not given)	none (no result: Shiga toxin inh, Sm TGR inh, CHX counter)
CCOc1ccc(CN2CCNC(=O)C2CC(=O)NCc2ccccn2)cc1 (stereo not given)	CHX counter 36
Cc1ccccc1Cn1c(=O)n(CC2CCC(C(=O)N3CCC(C)CC3)CC2)c(=O)c2sccc21 (stereo not given)	FMDV antiviral inconclusive (no result: Shiga toxin inh, CHX counter)
O=C(COc1ccccc1O)Nc1ccccc1Cl	Shiga toxin inh 93, CHX counter 71
Cc1cc(C)n(-c2ccc(C(=O)OC(C)C)cc2)n1	CHX counter 20 (no result: FMDV antiviral)
COc1ccc(N2C(=O)CSC23C(=O)N(Cc2ccc(C)cc2)c2ccccc23)cc1Cl (stereo not given)	FMDV antiviral inconclusive (no result: Shiga toxin inh, CHX counter)
CCn1cc(SCC(=O)N2CCc3ccccc32)c2ccccc21	Shiga toxin inh 54, CHX counter 27
COc1ccc2c(c1)/C(=N/OC(=O)c1cccs1)CCC2	CHX counter 42
O=C1C2C(c3ccccc3)CC=CC2C(c2ccc3ccccc3c2)N1Cc1ccccc1 (stereo not given)	none (no result: FMDV antiviral, Sm TGR inh)
CNC(=O)CSc1nnc(-c2ccco2)n1-c1ccccc1OC	Sm TGR inh 79.4µM
CSCC[C@H](NC(=O)[C@H](Cc1c[nH]c2ccccc12)NC(=O)CNC(=O)[C@H](Cc1ccc(O)cc1)NC(=O)[C@H](C)NC(=O)[C@H](CCC(=O)O)NC(=O)[C@H](CCC(=O)O)NC(=O)[C@H](CCC(=O)O)NC(=O)[C@H](CCC(=O)O)NC(=O)[C@H](CCC(=O)O)NC(=O)[C@H](CC(C)C)NC(=O)[C@H](Cc1c[nH]c2ccccc12)NC(=O)[C@@H]1CCCN1C(=O)CNC(=O)[C@@H]1CCC(=O)N1)C(=O)N[C@@H](CC(=O)O)C(=O)N[C@@H](Cc1ccccc1)C(=O)NCC(=O)O	none (no result: FMDV antiviral, Sm TGR inh)
O=C(Nc1ccc(Cl)c(Cl)c1)OCc1cncs1	Shiga toxin inh 42, CHX counter 39
COc1cccc(-c2csc(Nc3ccc(Oc4ccccc4)cc3)n2)c1	none (no result: Shiga toxin inh, Sm TGR inh, CHX counter)
COCCCNC(=O)c1ccc([N+](=O)[O-])cc1	none
CN(C)CC(C)(O)c1ccc2c(c1)CN(Cc1cccn1-c1cccnc1)CCO2 (stereo not given)	none (no result: Shiga toxin inh, Sm TGR inh, CHX counter)
Cc1ccc(C2CC(=O)N3CN(Cc4ccco4)CSC3=C2C#N)cc1 (stereo not given)	none
COC(=O)c1sc2ccccc2c1N	Shiga toxin inh 60, CHX counter 32

Compound activity from PubChem BioAssay.
